The results in this text go back to PubChem BioAssay AID1347416 (National Center for Advancing Translational Sciences (NCATS), 2020).

Each structure is given as a SMILES string. Several values for one entry are separate records, joined by “and”; a condition that tells them apart may be missing. Identical values can stand only once. Hit rate of the full screen: of about 4,100 compounds, about 1,600 (39%) were called active. Inconclusive results (about 25%) are left out. The list shows a part of the results. A number with no mark means an inactive call. Calls follow the shape of the dose curve; as a rule, active = well fitted inhibition curve with a large enough effect; inconclusive = small, poorly fitted or top-dose-only effect; inactive = no such curve, though single readings can be large or run the other way.
% is scaled to controls: 0 for no effect and ±100 for the full control effect; potency is read from the fitted curve at half-maximal effect.

A short description of the experiment: qHTS Validation assay for Inhibitors of Plasmodium falciparum Dd2 growth in vitro. Also: nearly all actives have a fitted effect of over 70% in size. The following applies: P. falciparum Dd2 in RBCs, SYBR Green growth, 72 h; series mostly up to 28.7 µM; activity change, negative = inhibition: at the top concentration. The text has this: Malaria, a parasitic disease spread to humans through the bite of a Plasmodium infected Anopheles mosquito, continues to be a global health burden affecting millions of people, with an estimated 228 million cases and 405,000 deaths in 2018. Concerns about safety and limitations of current antimalarial treatments strongly emphasize the need to develop new therapeutic options. The scarce number of chemotypes and validated drug targets with efficacy against the liver stage, have hindered development of new antimalarials. To address this, a chemoprophylactic drug discovery effort was conducted through a combined phenotypic high-throughput asexual blood stage and liver stage screen, providing a robust foundation to identify liver-stage active lead chemotypes. Compounds were initially screened against Plasmodium falciparum Dd2 strain parasites using a in vitro SYBRGreen-1 based 72 hr proliferation assay to identify novel chemotypes to advance to liver stage assays. NIH/NCATS Early Translation Branch Assay Submitter (PI): Anton Simeonov Ph.D.
[…] Assay Protocol: PROTOCOL TABLE (as described by Inglese et al., 2007) SEQUENCE No. (e.g., 1, 2, 3, etc.); PARAMETER (e.g., Cells, Incubation, Reagent, etc.); VALUE; DESCRIPTION SEQUENCE, Parameter, Description 1; Reagent; 3 uL complete malaria growth medium, 1536 TC treated Black clear bottom plate 2; Controls; 23 nL positive control artesunate (300 nM final) to column 1; Neutral control DMSO to columns 2-4 3; Compound; 23 nL of compounds in dose response concentration (29 uM to 0.5 nM final) 4; Reagent; 5 uL malaria infected red blood cells (2.5% hematocrit final, 0.3% parasitemia 5; Time; 72 hours at 37C (5% O2, 5% CO2, 90% N2; 95% Rh) 6; Reagent; 2 uL lysis buffer/SYBRGreen-1, 25 sec shake immediately following dispense 7; Time; ~16 hours at 37C (5% O2, 5% CO2, 90% N2; 95% Rh) 8; Detector; EnVision (PerkinElmer) bottom read at 485/14nm excitation and 535/25 nm emission NOTES (numbers refer to sequence above): 1; Complete Malaria Growth Media: 1X RPMI-1640 w/L-glutamine, 5.5g/L Albumax II, 367 uM Hypoxanthine, 25 mM HEPES, 0.25% Sodium Bicarbonate, 35 uM Gentamicin sulfate 2; Controls were added using the Kalypsis Pintool (Wako USA) equipped with 1536 pinhead 3; Compounds were added in a 7-point, titration with a high final concentration of 29 uM by Pintool from seven inter-plate titrations of library plates and two DMSO control plates at the beginning and end (see Yasgar et al., 2008). 4; Red blood cells infected with Plasmodium falciparum Dd2 parasites were used. 6; Lysis buffer: 20 mM Tris-HCl, 10 mM EDTA, 0.16% Saponin, 1.6% Triton-X, 10X SYBR Green. REFERENCE: Inglese J, Shamu CE, Guy RK. 2007. Reporting data from high-throughput screening of small-molecule libraries. Nat Chem Biol. doi:10.1038/nchembio0807-438 Yasgar A, Shinn P, Jadhav A, Auld D, Michael S, Zheng W, Austin CP, Inglese J, Simeonov A. 2008. Compound Management for Quantitative High-Throughput Screening. J Lab Autom 13:79-89. doi:10.1016/j.jala.2007.12.004
For the molecule `Cc1nc(-c2ccccc2)cc([C@H]2CN3CC[C@H]2C[C@@H]3CN(Cc2ccco2)Cc2ccco2)n1`, the Potency was 2.99 µM (active).

In the case of `COc1cccc(CC(=O)N2[C@H]3CC[C@@H]2c2cnc(-c4ccc(F)cc4)nc2C3)c1`, the “activity change, negative = inhibition” value was -7.05%.

Turning to `CCC(CC)c1cc([C@H]2CN3CC[C@H]2C[C@@H]3CNC(=O)COc2ccccc2)nc(-c2ccncc2)n1`, the Potency was 1.5 µM (active).

For `COc1ccc(NC(=O)OC[C@H]2C[C@@H]3CCN2C[C@@H]3c2cc(C3CCCC3)nc(-c3ccncc3)n2)cc1`, the Potency was 4.22 µM (active).

In the case of `CCOC(=O)C1(c2ccccc2)CCN(CCC(C#N)(c2ccccc2)c2ccccc2)CC1`, the Potency was 5.31 µM (active).

With `CCCCCSc1cc(O)c(C(CNC)C(C)C)cc1OC` (centres undefined), the Potency was 0.168 µM (active).

For the molecule `CCOc1ccc(CN(CCc2ccc3c(c2)OCO3)Cc2cc(OC)ccc2O)cc1`, the Potency was 0.668 µM (active).

In the case of `Cc1ccccc1CN1C(=O)CN=C(c2ccccc2)c2cc(Cl)ccc21`, the Potency was 16.8 µM (active).

Turning to `Oc1ccc(C2NCc3ccccc3-n3cccc32)cc1Cl` (centres undefined), the Potency is 1.19 µM (active) and 1.5 µM (active).

Take `COc1cc2c(cc1OCc1ccccc1)N(C(=O)c1cc3ccccc3[nH]1)CC21CCN(C)CC1`: the Potency is 0.944 µM (active).

For the molecule `CCC(CC)c1cc([C@H]2CN3CC[C@H]2C[C@@H]3CNC(=O)c2ccc(C)cc2)nc(-c2ccncc2)n1`, the Potency is 10.6 µM (active).

`CN1Cc2ccccc2-n2ccnc2C12CCN(C(=O)c1cccc(C(F)(F)F)c1)CC2`: the “activity change, negative = inhibition” value was -8.82%.

With `CCC(CC)c1cc([C@H]2CN3CC[C@H]2C[C@@H]3COC(=O)Nc2ccc(C(C)(C)C)cc2)nc(-c2ccncc2)n1`, the Potency is 2.11 µM (active).

As to `CC[C@H]1CN2CC[C@H]1C[C@@H]2CNCc1ccc(SC)cc1`, the Potency is 4.33 µM (active).

With `O=C(Nc1ccccc1)OC[C@H]1C[C@@H]2CCN1C[C@@H]2c1cc(C2CCCC2)nc(-c2ccncc2)n1`, the Potency is 1.68 µM (active).

Turning to `COc1ccc(OC)c(S(=O)(=O)NC[C@H]2C[C@@H]3CCN2C[C@@H]3c2cc(-c3ccc(F)cc3)nn2C)c1`, the Potency is 6.68 µM (active).

As for `Cc1ccc(CN2C3CCCC2CC(NC(=O)Nc2cccc(F)c2)C3)cc1` (centres undefined), the Potency was 10.6 µM (active).

As for `Cc1ccc(C(=O)N2[C@H]3CC[C@@H]2c2cnc(-c4ccccc4)nc2C3)cn1`, the “activity change, negative = inhibition” value is -30.1%.

Turning to `CCC1(OC(=O)CN)C(=O)OCc2c1cc1n(c2=O)Cc2cc3ccccc3nc2-1` (centres undefined), the Potency is 6.68 µM (active).

As for `CCCCn1c(NS(=O)(=O)c2ccccc2)c(C(=O)OCC)c2nc3ccccc3nc21`, the Potency was 10.6 µM (active).

On to `COc1cc(C2NCc3ccccc3-n3cccc32)ccc1O` (centres undefined), for which the Potency was 2.66 µM (active).

Regarding `O=C(Nc1ccc2n(c1=O)C[C@H]1C[C@@H]2CN(Cc2ccc(F)cc2)C1)c1cccs1`, the Potency was 15.3 µM (active).

Consider `Cc1cc(O)c(CN2CC=C(c3ccccc3)CC2)cc1C(C)C`, for which the Potency was 0.335 µM (active).

Turning to `CCC(CC)c1cc([C@H]2CN3CC[C@H]2C[C@@H]3CNS(=O)(=O)c2ccccc2C#N)nc(-c2ccncc2)n1`, the Potency is 1.5 µM (active).

In the case of `CCC(CC)c1cc([C@H]2CN3CC[C@H]2C[C@@H]3CNC(C)=O)nc(-c2ccncc2)n1`, the Potency is 15.3 µM (active).

For `COc1ccc2ccc(O)c(CN3CC=C(c4ccccc4)CC3)c2c1`, the Potency was 8.41 µM (active).

Take `COc1cc2c(cc1OCc1ccccc1)NC(=O)C21CCN(c2ccccn2)CC1`: the Potency was 15.3 µM (active).

In the case of `CCN(CC)C1=NC(=[N+](CC)CC)c2ccccc21`, the Potency was 5.31 µM (active).

In the case of `CCc1ccc(CN2CCN(Cc3cc(Br)ccc3O)CC2)cc1`, the Potency is 2.11 µM (active).

On to `CCC(CC)c1cc([C@H]2CN3CC[C@H]2C[C@@H]3CNC(=O)c2ccccc2)nc(-c2ccncc2)n1`, for which the Potency is 10.6 µM (active).

`COc1ccc(-c2cc([C@H]3CN4CC[C@H]3C[C@@H]4CNS(=O)(=O)c3ccc(Cl)cc3)n(C)n2)cc1OC`: the Potency is 2.99 µM (active).

For the molecule `CC(C(=O)c1c[nH]c2ccccc12)N1CCN(C(=O)c2ccco2)CC1` (centres undefined), the Potency is 5.96 µM (active).

With `C[n+]1c(-c2ccccc2)cc(-c2ccc(Cl)cc2)cc1-c1ccccc1`, the Potency was 6.68 µM (active).

Turning to `CCN1CC=C(c2c[nH]c3ccccc23)CC1`, the Potency is 4.22 µM (active).

Turning to `COc1cc2c(cc1OC1CCCC1)NC(=O)C21CCN(c2cnccn2)CC1`, the Potency is 7.69 µM (active).

Turning to `Cc1ccc(O)c(CN2CCN(c3ccccc3)CC2)c1`, the Potency was 2.99 µM (active).

On to `O=C1NC2(CCCN(Cc3ccccn3)C2)COc2ccccc21` (centres undefined), for which the Potency is 4.85 µM (active).

Regarding `CC(C)c1ccc(O)c(CN2CCN(c3ccccc3)CC2)c1`, the Potency was 1.33 µM (active).

Consider `CC(C)N1CC=C(c2c[nH]c3ccccc23)CC1`, for which the Potency is 10.6 µM (active).

Regarding `CCC(CC)c1cc([C@H]2CN3CC[C@H]2C[C@@H]3CNC(=O)Cc2cccs2)nc(-c2ccncc2)n1`, the Potency was 2.99 µM (active).

Regarding `C#C[C@H]1CN2CC[C@H]1C[C@@H]2CNCc1cccc(Cl)c1`, the Potency was 4.85 µM (active).

For the molecule `COC(=O)C(C)Oc1cc(C)cc2oc(=O)c3c(c12)CCC3` (centres undefined), the “activity change, negative = inhibition” value is -27.6%.

On to `CCC(CC)c1cc([C@H]2CN3CC[C@H]2C[C@@H]3CNS(=O)(=O)c2cccs2)nc(-c2ccncc2)n1`, for which the Potency is 2.37 µM (active).

`COc1ccc(CC(=O)N2Cc3ccccc3CC3(CCCN3C)C2)cc1` (centres undefined): the Potency was 9.44 µM (active).

Consider `CC(C)(C)c1ccc(O)c(CN2CCN(c3ccccc3)CC2)c1`, for which the Potency was 1.5 µM (active).

As to `Cn1cc(C(=O)N2[C@H]3CC[C@@H]2c2cnc(-c4ccccc4)nc2C3)cn1`, the “activity change, negative = inhibition” value was 6.34%.

With `Cc1noc(C)c1Cc1ccc(C(=O)N2[C@H]3CC[C@@H]2c2cnc(-c4ccccc4)nc2C3)o1`, the Potency was 9.44 µM (active).

Consider `CN(C)CC1CSCCC1(O)c1ccccc1Cl` (centres undefined), for which the Potency was 5.96 µM (active).

Regarding `Oc1c(Br)cc(Br)cc1CN1CCN(Cc2ccccc2)CC1`, the Potency was 1.06 µM (active).
